Reference: PubChem BioAssay (Tox21)
Results filed as inconclusive are left out. Activity calls are given as the source filed them. Calls come from the whole dose curve; as a rule, active = well fitted activation curve with a large enough effect in the repeat runs; inconclusive = weak or mixed curves; inactive = no such curve, though single readings can be large or run the other way.
% is set by controls: 0 for no effect and ±100 for the full control effect; potency is the fitted concentration of half-maximal effect.

What follows are compounds tested against Nuclear receptor subfamily 1 group I member 3 (Homo sapiens) (UniProt Q14994) (assay: qHTS assay to identify small molecule agonists of the constitutive androstane receptor (CAR) signaling pathway (AID 1224839; note: nearly all actives have a fitted effect of over 15% in size;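 for activation: HepG2 cells stably carrying human CAR and a CYP2B6 luciferase reporter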)). Details: HepG2 hCAR CYP2B6-luciferase, agonist mode, 24 h; series mostly up to 92.4 µM; activation: at the top concentration.
Sequence of Nuclear receptor subfamily 1 group I member 3 (Homo sapiens) (Q14994 whole entry, looked up): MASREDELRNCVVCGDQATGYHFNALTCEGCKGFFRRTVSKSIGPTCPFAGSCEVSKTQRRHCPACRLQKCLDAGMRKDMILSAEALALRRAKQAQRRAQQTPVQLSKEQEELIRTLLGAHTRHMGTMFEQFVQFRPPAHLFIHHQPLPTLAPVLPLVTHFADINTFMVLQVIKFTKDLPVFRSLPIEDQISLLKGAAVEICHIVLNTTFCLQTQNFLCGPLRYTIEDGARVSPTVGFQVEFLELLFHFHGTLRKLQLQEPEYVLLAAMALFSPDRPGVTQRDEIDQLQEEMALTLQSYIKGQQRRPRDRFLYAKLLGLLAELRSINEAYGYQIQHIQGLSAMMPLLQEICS
From the text: National Center for Advancing Translational Sciences [NCATS] NIH Chemical Genomics Center [NCGC] U.S. Environmental Protection Agency [EPA] National Institutes of Environmental Health Sciences [NIEHS] National Toxicology Program [NTP] Assay overview: The constitutive androstane receptor (CAR) is a nuclear receptor which regulates multiple drug metabolizing enzymes (DMEs) and transporters. Activating CAR will generally increase the transcription and subsequent translation of CYP2B6 and CYP3A4. These two DMEs represent about 50% of the drug metabolizing potential in the body. […] Recently, there have also been studies performed indicating CARs role in energy metabolism and cancer therapy. Therefore, inducing CARs activity could have a potential effect on diabetes and cancer. Identifying environmental toxins and compounds which modulate CAR, through the use of the Tox21 10K compound collection, will be an important step in determining the toxicity and potential therapeutic effects these factors will have on the human body.
Assay Protocol Summary: A double-stable (hCAR and CYP2B6-2.2kb) transfected cell line, derived from human hepatoma (HepG2) cells, was utilized for the duration of the quantitative high-throughput screens. The HepG2-CYP2B6-hCAR cells suspended in DMEM culture medium supplemented with 10% FBS, 5 ug/mL blasticidin, 0.5 mg/mL geneticin, 100 U/mL penicillin and 100 ug/mL streptomycin were dispensed at 2500 cells/4 uL/well in 1536-well white solid bottom plates using a Multidrop Combi. After the assay plates were incubated at 37 C/5% CO2 for 4 hrs, 23 nL of compounds at 15 concentrations (from 5-48 columns) or positive control (from 1 to 4 columns) were transferred to the assay plates using a Pintool station. One uL of PK11195, was added using a Flying Reagent Dispenser to generate a final concentration of 0.75 uM PK11195 inside each well. After a 24 hr incubation period at 37 C/5% CO2, four uL of ONE-Glo reagent was added into the assay plates using a Flying Reagent Dispenser. After a 30 min incubation period at room temperature, the luminescence intensity in the assay plates was measured using a ViewLux plate reader.
With CC(=O)[C@H]1CC[C@H]2[C@@H]3CC[C@H]4C[C@](C)(O)CC[C@]4(C)[C@H]3CC[C@]12C the “activation” value was 0.191% [at 42.5 µM] (inactive). CC1Sc2c(C(=O)O)c(=O)c3cc(F)c(N4CCNCC4)cc3n21 (stereo not given) was tested, and the “activation” value was -3.37% [at 42.5 µM] (inactive). c1cc2ccc3cccc4ccc(c1)c2c34 was tested, and the Potency was 36 µM (active). In the case of COc1ccc(-c2ccccc2)cc1NNC(=O)OC(C)C, the Potency is reported as 63.7 µM (active). For COC(=O)c1cncn1C(C)c1ccccc1 (stereo not given), the “activation” value was 11.1% [at 42.5 µM] (inactive). In the case of CC(C)(C)c1cc([N+](=O)[O-])cc([N+](=O)[O-])c1O, the “activation” value is reported as -0.13% (inactive). For O=[N+]([O-])c1ccccc1CCl, the “activation” value was 5.92% (inactive). In the case of CNC(C)Cc1ccccc1OC (stereo not given), the “activation” value is reported as -0.901% [at 42.5 µM] (inactive). For CC[C@H]1C[C@H]2[C@@H]3CCC4=CC(=O)CC[C@@H]4[C@H]3CC[C@]2(C)[C@H]1O, the “activation” value was 9% [at 42.5 µM] (inactive). With N#CCC#N the “activation” value was -18.9% (inactive). S=C=NCc1ccccc1 was tested, and the “activation” value was 9.6% (inactive). For CCC(Cl)CCl (stereo not given), the “activation” value was -1.5% (inactive). Brc1ccccc1 was tested, and the “activation” value was -0.708% (inactive). For Clc1ccc(C2(Cn3cncn3)CC(Br)CO2)c(Cl)c1 (stereo not given), the Potency was 60.8 µM (active). For C/C=C/C=O, the “activation” value was 4.57% (inactive). CNP(=O)(OC)Oc1ccc(C(C)(C)C)cc1Cl (stereo not given) was tested, and the Potency was 48.6 µM (active). With Nc1ccc([N+](=O)[O-])cc1[N+](=O)[O-] the “activation” value was -0.652% (inactive). In the case of CCOC(=O)[C@]1(c2ccccc2)Oc2ccccc2[C@@H]1N, the “activation” value is reported as -5.43% (inactive). With O=C(O)CC(Cl)C(=O)O (stereo not given) the “activation” value was -0.0314% (inactive). COC(=O)C(Cl)C(=O)OC was tested, and the “activation” value was 3.6% [at 42.5 µM] (inactive). O=[Se]=O was tested, and the “activation” value was -12.5% [at 42.5 µM] (inactive). CC1CC(CC2CCC(N)C(C)C2)CCC1N (stereo not given) was tested, and the “activation” value was -4.81% (inactive). For [CH3][Sn]([CH3])([Cl])[Cl], the Potency was “inactive”. For CN1C(=O)NC(=O)C(C)(C2=CCCCC2)C1=O (stereo not given), the “activation” value was 2.64% [at 42.5 µM] (inactive). In the case of O=C(O)COc1ccc(Cl)cc1, the “activation” value is reported as -1.52% (inactive). For O=C(NC(=O)c1c(F)cccc1F)Nc1cc(Cl)c(Oc2ncc(C(F)(F)F)cc2Cl)c(Cl)c1, the “activation” value was 9.53% (inactive). For CC(=O)c1cc2c(cc1C)C(C)(C)C(C)CC2(C)C (stereo not given), the Potency was 24.3 µM (active). O=C(CBr)Nc1ccc(Cl)cc1C(=O)c1ccccc1F was tested, and the Potency was 26.6 µM (active). CCOP(=O)(OCC)Oc1ccc([N+](=O)[O-])cc1 was tested, and the Potency was “inactive”. In the case of C[C@H]1CNCCc2ccc(Cl)cc21, the “activation” value is reported as -0.943% [at 42.5 µM] (inactive). For CC(C)N(CCC(C(N)=O)(c1ccccc1)c1ccccn1)C(C)C (stereo not given), the “activation” value was -0.159% [at 42.5 µM] (inactive). For CCC(Br)(CC)C(=O)NC(N)=O, the “activation” value was -0.858% (inactive). In the case of N#Cc1ccc(Cl)cc1, the “activation” value is reported as -0.486% (inactive). For N#Cc1cc(I)c(O)c(I)c1, the “activation” value was -2.15% (inactive). NCCCNCCCN was tested, and the “activation” value was 1.42% (inactive). In the case of Cc1ccc(N)cc1C, the Potency is reported as 4.9 µM (active). For CC(=O)CCC(C)=O, the “activation” value was -0.123% (inactive). C(=NC1CCCCC1)=NC1CCCCC1 was tested, and the Potency was “inactive”. For COP(=S)(Oc1cc(Cl)c(Br)cc1Cl)c1ccccc1 (stereo not given), the Potency was 30.6 µM (active). In the case of O=C(O)C1(c2ccc3c(c2)OC[C@H](Cc2ccc(-c4ccccc4)cc2)[C@H]3O)CCCC1, the “activation” value is reported as -3.08% (inactive).
